Assay [1] addresses Paired box protein Pax-6 (Homo sapiens) (UniProt P26367). Description: ATG_Pax6_CIS: Attagene CIS-FACTORIAL HepG2 Assay for human Paired Box 6 (PAX6) (AID 2282956). The settings on record: HepG2 CIS-FACTORIAL PAX6 reporter transcription, RNA readout; actives raise or lower the signal. The method in brief:
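Read-out is reporter transcript level, measured by RT-PCR with fluorescent primer extension and capillary electrophoresis after 24 h dosing of transfected HepG2 cells. Activity in either direction fitted relative to DMSO control.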

The nature of assay [2]: ATG_PXRE_CIS: Attagene CIS-FACTORIAL HepG2 Assay for human Pregnane X Receptor Element (PXRE) (AID 2282957). As to conditions: HepG2 Attagene CIS-FACTORIAL PXRE reporter, mRNA; actives raise or lower the signal. The procedure, abridged:
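Using HepG2 transfected with multiple reporter transcription units, endogenous factor-driven transcription was scored as reporter mRNA after 24 h exposure.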

Assay [3] can be described thus: ATG_RORE_CIS: Attagene CIS-FACTORIAL HepG2 Assay for human RAR-related Orphan Receptor Element (RORE) (AID 2282959). The settings on record: HepG2 Attagene cis-factorial RORE reporter, mRNA; actives raise or lower the signal. The procedure, abridged:
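Fluorescence intensity of reporter-specific cDNA fragments, separated by capillary electrophoresis, gives the signal. Source: HepG2 liver cells transiently transfected with cis-element reporters and exposed 24 h; DMSO-normalized bidirectional fit.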

Assay [4] can be described thus: ATG_Sox_CIS: Attagene CIS-FACTORIAL HepG2 Assay for human SRY-box transcription factor (SOX) (AID 2282960). As to conditions: HepG2 Attagene cis-factorial SOX reporter, mRNA; actives raise or lower the signal. The method in brief:
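After 24 h of chemical treatment, transfected HepG2 reporter cells are lysed for total RNA. Transcript levels come from RT-PCR with labelled primer extension and capillary electrophoresis, analysed bidirectionally versus DMSO.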

Assay [5] has as its target Transcription factor Sp1 (Homo sapiens) (UniProt P08047). Description: ATG_Sp1_CIS: Attagene CIS-FACTORIAL HepG2 Assay for human Specificity Protein 1 (Sp1) (AID 2282961). The settings on record: HepG2 Sp1 cis-reporter transcription, actives raise or lower the signal. The method in brief: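 Sp1-driven reporter mRNA, read as capillary electrophoresis fluorescence after RT-PCR, in transiently transfected HepG2 cells dosed for 24 h; signal change in either direction relative to DMSO.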

A short description of assay [6]: ATG_SREBP_CIS: Attagene CIS-FACTORIAL HepG2 Assay for human Sterol Regulatory Element Binding (SREBP) (AID 2282962). As to conditions: HepG2 Attagene cis-factorial SREBP reporter, mRNA; actives raise or lower the signal. The method in brief: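 Endogenous SREBP activity read as cis-element-driven reporter transcript in transiently transfected HepG2, 24 h post-dosing; quantified via RT-PCR plus capillary electrophoresis of fluorescent fragments. Gain or loss of signal fitted relative to DMSO baseline.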

Assay [7] has as its target Signal transducer and activator of transcription 3 (Homo sapiens) (UniProt P40763). Description: ATG_STAT3_CIS: Attagene CIS-FACTORIAL HepG2 Assay for human Signal Transducer and Activator of Transcription 3 (STAT3) (AID 2282963). The settings on record: HepG2, Attagene cis-factorial STAT3 reporter transcription; actives raise or lower the signal. The procedure, abridged:
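Readout: fluorescent reporter mRNA fragments resolved by capillary electrophoresis. Setup: HepG2 transfected with MRTUs reporting endogenous transcription-factor activity, dosed 24 h. Gain or loss of signal fitted bidirectionally against DMSO control.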

Assay [8] in a line: ATG_TA_CIS: Attagene CIS-FACTORIAL HepG2 Assay for human TA Basal Promoter (AID 2282964). As to conditions: HepG2 Attagene CIS-factorial TA basal promoter reporter; actives raise or lower the signal. The procedure, abridged: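 HepG2 cells transiently transfected with multiplexed cis-promoter reporter units, dosed 24 h. Reporter mRNA measured by RT-PCR, 6-FAM labelling, HpaI digestion and capillary electrophoresis; bidirectional fit versus DMSO baseline, serving as background control.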

A short description of assay [9]: ATG_TCF_b_cat_CIS: Attagene CIS-FACTORIAL HepG2 Assay for human T-Cell-Factor with beta-catenin (TCF/b-cat) (AID 2282965). As to conditions: HepG2 TCF/beta-catenin cis-reporter transcription, actives raise or lower the signal. The procedure, abridged:
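HepG2 cells transiently transfected with cis-promoter-driven multiplexed reporter units; reporter mRNA measured 24 h after dosing by RT-PCR, FAM labelling, HpaI digestion and capillary electrophoresis. Bidirectional fitting relative to DMSO baseline.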

The nature of assay [10]: ATG_TAL_CIS: Attagene CIS-FACTORIAL HepG2 Assay for human TAL Basal Promoter (AID 2282966).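 Also: background control endpoint measuring basal TAL promoter reporter mRNA not a specific factor.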 As to conditions: HepG2 Attagene cis-factorial TAL promoter reporter; actives raise or lower the signal. The method in brief:
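After 24 hours of chemical exposure, transfected HepG2 cells yielded RNA that was converted to 6-FAM-labelled, HpaI-digested reporter fragments for capillary electrophoresis. Values derive from bidirectional fitting against DMSO controls.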

A short description of assay [11]: ATG_TGFb_CIS: Attagene CIS-FACTORIAL HepG2 Assay for human Transforming Growth Factor (TGF) (AID 2282967). As to conditions: HepG2 Attagene CIS TGFb reporter, mRNA transcription; actives raise or lower the signal. The procedure, abridged: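 HepG2 cells transiently transfected with cis-promoter-driven multiplexed reporter units; 24 h compound exposure. Reporter mRNA measured by RT-PCR, 6-FAM labeling, HpaI digestion and capillary electrophoresis; bidirectional fit versus DMSO baseline.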

A short description of assay [12]: ATG_VDRE_CIS: Attagene CIS-FACTORIAL HepG2 Assay for human Vitamin D Receptor Element (VDRE) (AID 2282968). As to conditions: HepG2 VDRE cis-reporter transcription, actives raise or lower the signal. The procedure, abridged:
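Transient MRTU transfection of HepG2, 24 h compound exposure. Readout: reporter transcripts via RT-PCR and capillary electrophoresis, fluorescence. Bidirectional fit vs DMSO.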

Assay [13] has as its target Estrogen receptor (Homo sapiens) (UniProt P03372). Description: ATG_ERa_TRANS: Attagene TRANS-FACTORIAL HepG2 Assay for human Estrogen Receptor alpha (ERa) (AID 2282970; active = hit-call score of the fitted dose curve at least 0.9, where 1 is the maximum). As to conditions: HepG2 Attagene TRANS ERa GAL4 reporter, mRNA. The method in brief: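 Liver-derived HepG2 cells expressing chimeric nuclear receptor-Gal4 proteins from transient transfection were exposed for 24 hours. Gain of reporter mRNA signal versus DMSO, read by capillary electrophoresis of FAM-labelled PCR products, was recorded.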

For assay [14], the target named is X-box-binding protein 1 (Homo sapiens) (UniProt P17861). Description: ATG_Xbp1_CIS: Attagene CIS-FACTORIAL HepG2 Assay for human X-box Binding Protein 1 (XBP1) (AID 2282972). The settings on record: HepG2 XBP1 cis-element reporter, Attagene multiplex; actives raise or lower the signal. The method in brief:
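Reporter transcripts were quantified by RT-PCR with fluorescent primer extension and capillary electrophoresis after 24 h chemical exposure. Cells: transiently transfected HepG2 carrying cis-regulated reporter constructs; data fitted bidirectionally relative to DMSO.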

Assay [15] is described as follows: ATG_M_19_TRANS: Attagene TRANS-FACTORIAL HepG2 Assay for M19 Transcription Factor (Internal Marker) (AID 2282974; active = hit-call score of the fitted dose curve at least 0.9, where 1 is the maximum). As to conditions: HepG2 Attagene TRANS-FACTORIAL M19 internal marker reporter. The procedure, abridged: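 Measured here: internal-marker reporter transcript from HepG2 cells transfected with MRTUs, harvested at 24 h. cDNA PCR products were 6-FAM labelled by primer extension, cut with HpaI for 2 h at 37 C, and resolved by CE.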

Assay [16] is described as follows: ATG_PPRE_CIS: Attagene CIS-FACTORIAL HepG2 Assay for human Peroxisome Proliferator-activated Response Element (PPRE) (AID 2282958). The settings on record: HepG2 PPRE cis-element reporter, Attagene transcription factor profiling; actives raise or lower the signal. The method in brief:
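Multiplexed reporter transcription units under cis-regulatory promoters were transfected into HepG2 cells to capture endogenous factor activity. A 24 h incubation preceded RNA isolation and fluorescent RT-PCR fragment analysis.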

Assay [17] can be described thus: ATG_GAL4_TRANS: Attagene TRANS-FACTORIAL HepG2 Assay for GAL4 (Internal Marker) (AID 2282976; active = hit-call score of the fitted dose curve at least 0.9, where 1 is the maximum). The settings on record: HepG2 Attagene TRANS GAL4 internal marker reporter. The method in brief:
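First, HepG2 cells were transfected with reporter units under GAL4-UAS control. Next, they were treated with chemical for 24 h. Finally, RNA was reverse-transcribed, PCR-amplified, FAM-labelled and resolved by capillary electrophoresis, with induction scored against DMSO.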

Inconclusive results are not listed. Calls of active or inactive are those of the source. The calls were made as follows, unless noted: active = hit-call score of the fitted dose curve at least 0.9, where 1 is the maximum; inactive = score below 0.9.

Chain of X-box-binding protein 1 (Homo sapiens) (P17861 whole entry, looked up): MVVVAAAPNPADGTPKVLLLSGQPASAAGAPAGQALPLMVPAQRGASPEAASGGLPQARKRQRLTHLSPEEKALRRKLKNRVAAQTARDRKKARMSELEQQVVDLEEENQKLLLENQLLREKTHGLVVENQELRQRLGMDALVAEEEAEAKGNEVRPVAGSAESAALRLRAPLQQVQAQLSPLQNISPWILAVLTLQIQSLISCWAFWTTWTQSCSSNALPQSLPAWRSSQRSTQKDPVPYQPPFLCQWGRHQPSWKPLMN
Chain of Signal transducer and activator of transcription 3 (Homo sapiens) (P40763 whole entry, looked up, the tested form may be a part): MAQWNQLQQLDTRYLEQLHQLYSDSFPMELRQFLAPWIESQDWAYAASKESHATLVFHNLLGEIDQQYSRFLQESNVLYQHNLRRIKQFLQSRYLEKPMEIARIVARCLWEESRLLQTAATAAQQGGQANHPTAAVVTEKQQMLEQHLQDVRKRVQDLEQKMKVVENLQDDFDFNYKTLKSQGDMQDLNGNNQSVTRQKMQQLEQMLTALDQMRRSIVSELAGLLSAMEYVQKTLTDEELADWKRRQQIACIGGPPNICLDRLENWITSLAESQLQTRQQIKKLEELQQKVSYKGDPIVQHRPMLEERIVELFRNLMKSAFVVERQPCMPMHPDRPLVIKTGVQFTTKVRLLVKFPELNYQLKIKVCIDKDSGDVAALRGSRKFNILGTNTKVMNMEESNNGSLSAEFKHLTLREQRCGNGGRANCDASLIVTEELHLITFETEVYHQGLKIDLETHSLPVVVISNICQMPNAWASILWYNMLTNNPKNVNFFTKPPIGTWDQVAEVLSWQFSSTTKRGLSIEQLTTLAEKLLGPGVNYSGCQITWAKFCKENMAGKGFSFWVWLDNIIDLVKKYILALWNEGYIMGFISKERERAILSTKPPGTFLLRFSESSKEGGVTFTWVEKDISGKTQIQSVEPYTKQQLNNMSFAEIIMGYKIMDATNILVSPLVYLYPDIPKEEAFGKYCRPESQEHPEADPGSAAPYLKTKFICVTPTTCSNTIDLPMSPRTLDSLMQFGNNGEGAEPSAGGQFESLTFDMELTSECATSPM
Chain of Estrogen receptor (Homo sapiens) (P03372 whole entry, looked up, the tested form may be a part): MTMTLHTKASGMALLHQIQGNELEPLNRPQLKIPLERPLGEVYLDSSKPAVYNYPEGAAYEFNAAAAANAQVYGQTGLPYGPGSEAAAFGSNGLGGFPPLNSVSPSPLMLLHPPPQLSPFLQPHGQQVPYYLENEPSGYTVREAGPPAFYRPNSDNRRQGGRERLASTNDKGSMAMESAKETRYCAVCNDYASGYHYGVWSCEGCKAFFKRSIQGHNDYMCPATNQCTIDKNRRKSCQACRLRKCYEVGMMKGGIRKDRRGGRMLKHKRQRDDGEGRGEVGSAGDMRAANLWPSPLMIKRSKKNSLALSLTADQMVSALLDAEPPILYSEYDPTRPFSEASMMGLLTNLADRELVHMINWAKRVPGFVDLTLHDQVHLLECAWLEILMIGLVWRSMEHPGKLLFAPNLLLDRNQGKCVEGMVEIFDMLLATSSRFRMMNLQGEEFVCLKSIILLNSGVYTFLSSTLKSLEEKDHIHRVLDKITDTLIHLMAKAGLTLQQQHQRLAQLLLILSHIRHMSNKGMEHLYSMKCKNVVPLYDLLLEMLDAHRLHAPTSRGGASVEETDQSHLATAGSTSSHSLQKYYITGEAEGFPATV
Chain of Transcription factor Sp1 (Homo sapiens) (P08047 whole entry, looked up): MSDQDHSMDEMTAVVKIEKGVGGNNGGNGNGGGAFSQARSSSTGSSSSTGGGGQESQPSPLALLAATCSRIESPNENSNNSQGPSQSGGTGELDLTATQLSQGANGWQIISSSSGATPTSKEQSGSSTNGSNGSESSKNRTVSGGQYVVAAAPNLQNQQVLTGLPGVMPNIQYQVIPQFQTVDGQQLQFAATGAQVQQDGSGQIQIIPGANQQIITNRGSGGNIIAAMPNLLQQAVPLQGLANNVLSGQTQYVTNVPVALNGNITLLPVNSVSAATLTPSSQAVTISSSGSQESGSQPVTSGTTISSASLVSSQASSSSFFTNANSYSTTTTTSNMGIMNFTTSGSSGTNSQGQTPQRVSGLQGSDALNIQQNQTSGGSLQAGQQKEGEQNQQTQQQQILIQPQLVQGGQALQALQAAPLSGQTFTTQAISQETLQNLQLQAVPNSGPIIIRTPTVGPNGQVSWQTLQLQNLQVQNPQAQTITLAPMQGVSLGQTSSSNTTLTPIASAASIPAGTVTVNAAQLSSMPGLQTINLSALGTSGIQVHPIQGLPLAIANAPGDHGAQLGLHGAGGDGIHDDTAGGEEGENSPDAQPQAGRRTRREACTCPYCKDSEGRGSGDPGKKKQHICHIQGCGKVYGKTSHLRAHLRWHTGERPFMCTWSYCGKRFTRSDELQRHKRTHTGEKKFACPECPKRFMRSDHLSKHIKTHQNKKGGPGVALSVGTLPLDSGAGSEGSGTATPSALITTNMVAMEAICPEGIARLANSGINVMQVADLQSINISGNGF
Chain of Paired box protein Pax-6 (Homo sapiens) (P26367 whole entry, looked up): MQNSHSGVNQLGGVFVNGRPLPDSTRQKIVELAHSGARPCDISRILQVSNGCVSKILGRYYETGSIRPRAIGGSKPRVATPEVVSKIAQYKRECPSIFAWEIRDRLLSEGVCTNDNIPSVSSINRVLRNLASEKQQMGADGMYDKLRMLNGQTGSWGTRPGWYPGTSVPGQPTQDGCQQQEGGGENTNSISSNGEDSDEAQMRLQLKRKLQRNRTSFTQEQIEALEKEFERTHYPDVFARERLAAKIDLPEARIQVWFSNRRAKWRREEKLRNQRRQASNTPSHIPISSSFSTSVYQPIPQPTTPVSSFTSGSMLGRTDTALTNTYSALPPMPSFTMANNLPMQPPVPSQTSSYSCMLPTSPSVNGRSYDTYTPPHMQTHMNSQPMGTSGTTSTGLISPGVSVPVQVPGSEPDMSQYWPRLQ

A word on the AC50: it is the concentration giving half of the maximal activity seen. For `CCCCNS(=O)(=O)c1ccccc1`, the compound was classed as inactive in [1], in assay [3], in assay [4], in assay [5], in [6] and in assay [7]. Moreover, the outcome in assay [8], in [9], in assay [10], in [11], in assay [12] and in [13] was inactive. The call in assay [14] and in assay [15] was inactive. Also, the AC50 in assay [2] was 26.7 µM (active).

For the compound `O=C(O)/C=C/c1ccccc1`, the result in assay [1], in assay [2], in [16], in assay [3], in assay [5] and in assay [6] was inactive. The compound was called inactive in [7], in assay [8], in [9], in [10], in assay [14] and in assay [17]. Moreover, the AC50 in assay [13] was 61.7 µM (active).

`Oc1c(Cl)cc(Cl)c(Cl)c1Cl`: the concentration at half-maximal activity (AC50) is 82.6 µM (active) in [1]; 26.5 µM (active) in [2]; 21.9 µM (active) in assay [16]; 61.5 µM (active) in [8]; 59.8 µM (active) in assay [12]. The compound was classed as inactive in assay [4], in assay [5], in [6], in [7], in assay [9] and in assay [10]. Further, the result in assay [11] and in [13] was inactive.

As for `Clc1cccnc1`, the call in [1], in [16], in assay [3], in assay [4], in assay [5] and in assay [6] was inactive. For the same compound, the compound was called inactive in assay [7], in assay [8], in [9], in assay [10], in [11] and in assay [12]. Also, the compound was classed as inactive in [14], in assay [15] and in [17]. The half-maximal activity concentration (AC50) in assay [2] was 27 µM (active).

As for `CC=CC(=O)OCC(C)C`, the call in [1], in assay [2], in assay [16], in [4], in [5] and in assay [6] was inactive. Further, the compound was called inactive in assay [7], in assay [8], in [9], in assay [10], in assay [11] and in assay [12]. For the same compound, the outcome in assay [13], in assay [14], in assay [15] and in [17] was inactive.

In the case of `CC(C)c1cc(C(C)C)cc(C(C)C)c1`, the AC50 in [1] was 159 µM (active); in [2], 52.1 µM (active); in assay [5] it was 145 µM (active); in [6], 100 µM (active); in assay [9], 169 µM (active); in assay [12] it was 100 µM (active). Besides, the concentration at half-maximal activity (AC50) in assay [13] was 58.9 µM (active). Besides, the call in assay [16], in assay [3], in assay [7], in [8], in assay [10] and in assay [11] was inactive. Moreover, the call in [14] and in [15] was inactive.

Regarding `COc1nccnc1CC(C)C`, the compound was classed as inactive in assay [1], in [2], in assay [16], in assay [4], in assay [5] and in assay [6]. Further, the compound was classed as inactive in [7], in assay [8], in assay [9], in [10], in assay [11] and in assay [12]. The outcome in assay [13], in assay [14] and in assay [17] was inactive.

As to `CCOC(=O)C1=NN(c2ccc(Cl)cc2Cl)C(C)(C(=O)OCC)C1` (stereo unspecified), the call in [1], in [16], in [3], in [5], in assay [6] and in [7] was inactive. Besides, the call in assay [9], in assay [10], in assay [11], in [12], in assay [13] and in assay [14] was inactive. Besides, the result in assay [15] and in assay [17] was inactive. Besides, the AC50 in assay [2] was 9.36 µM (active).

Turning to `COC(C=C(C)CCC=C(C)C)OC`, the outcome in assay [1], in assay [16], in assay [3], in assay [4], in assay [5] and in assay [6] was inactive. Moreover, the compound was called inactive in assay [7], in [9], in assay [10], in [11], in assay [13] and in assay [14]. Besides, the compound was classed as inactive in [15] and in [17]. For the same compound, the AC50 in [2] is 21.7 µM (active); in [12] it was 76.7 µM (active).

For the compound `CCCCCCCCCCCC(=O)N(C)CC(=O)O`, the compound was classed as inactive in assay [1], in assay [2], in [5], in assay [6], in assay [8] and in assay [9]. Further, the compound was called inactive in assay [10], in assay [11], in assay [12], in assay [13], in [14] and in assay [17]. Besides, the values for the AC50 in assay [16] and in assay [3] were 8.09 µM (active) and 19.6 µM (active), respectively.

Regarding `CC1=CP(=O)(c2ccccc2)CC1` (stereo unspecified), the compound was classed as inactive in assay [1], in assay [16], in [3], in assay [4], in [5] and in [6]. Further, the result in assay [8], in [9], in [10], in [12], in assay [14] and in assay [15] was inactive. The concentration at half-maximal activity (AC50) in assay [2] is 27.6 µM (active).

Source of the values: PubChem BioAssay (EPA / NIEHS).
